In the antibiotic and cytotoxicity screens of Wong et al. (2023):
Among all 39,000 compounds or so, about 3,300 (8.5%) were called active. The list comes from a sample in which actives are over-represented; it also holds similar structures and randomly drawn compounds.

tested on: HepG2; assay: cytotoxicity call (relative viability < 0.9); conditions: 10 µM

| Compound | cytotoxicity call |
| --- | --- |
| O=C1CSC(/N=C/c2ccccc2O)=NN1 | active |
| C[C@@H]1CN([C@@H](C)CO)C(=O)c2cccc(NC(=O)Nc3ccc(C(F)(F)F)cc3)c2O[C@@H]1CN(C)S(=O)(=O)c1ccc(Cl)cc1 | inactive |
| CCN1C[C@]23CN(C(=O)c4ccn[nH]4)C[C@@H](C[C@H]2S1(=O)=O)O3 | inactive |
| C[C@@H]1CCCCO[C@@H](CN(C)S(=O)(=O)c2cccs2)[C@H](C)CN([C@@H](C)CO)C(=O)c2cc(NC(=O)Nc3cccc4ccccc34)ccc2O1 | inactive |
| C[C@H](CO)N1C[C@H](C)[C@@H](CN(C)Cc2ccncc2)Oc2c(NC(=O)c3cnccn3)cccc2C1=O | inactive |
| C[C@@H]1CN([C@H](C)CO)C(=O)Cc2cc(NC(=O)Nc3cccc4ccccc34)ccc2O[C@@H]1CN(C)S(=O)(=O)c1ccc(Cl)cc1 | inactive |
| COc1ccc(S(=O)(=O)N(C)C[C@@H]2Oc3ccc(NS(=O)(=O)c4cccs4)cc3C(=O)N([C@H](C)CO)C[C@@H]2C)cc1 | active |
| C[C@@H]1CCCCO[C@H](CN(C)Cc2ccccc2)[C@H](C)CN([C@@H](C)CO)C(=O)c2cc(NC(=O)Nc3ccccc3)ccc2O1 | inactive |
| C[C@H]1CN([C@@H](C)CO)C(=O)c2cc(NC(=O)CCC(F)(F)F)ccc2O[C@@H]1CN(C)Cc1ccc(C(F)(F)F)cc1 | inactive |
| COc1ccc(S(=O)(=O)N(C)C[C@@H]2Oc3c(NC(=O)c4cc(C)nn4C)cccc3C(=O)N([C@H](C)CO)C[C@H]2C)cc1 | inactive |
| COc1ccc(Oc2cc(NCCC(F)(F)F)c3ncc(-c4ccc(C(=O)NC5CC5)c(C)c4)n3n2)c(F)c1F | inactive |
| COc1cccc(C#Cc2cnc3c(c2)C(=O)N([C@H](C)CO)C[C@@H](C)[C@@H](CN(C)C(=O)C2CCOCC2)O3)c1 | inactive |
| Nc1ncnc2c1ncn2C1OC(CO)C(O)C1O (configuration not stated) | inactive |
| O=C(C[C@@H]1CC[C@H]2[C@@H](COC[C@H](O)CN2C(=O)Nc2cccc(Cl)c2)O1)NCc1ccccc1F | inactive |
| C[C@H]1CN([C@@H](C)CO)S(=O)(=O)c2ccc(C#CC3(O)CCCC3)cc2O[C@@H]1CN(C)C(=O)Cc1ccccc1 | inactive |
| Cc1ccc(S(=O)(=O)N[C@@H](Cc2ccccc2)C(=O)NCCCn2cc(-c3ccc(C(=O)NO)s3)nn2)cc1 | inactive |
| CC(C)NC(=O)N[C@@H]1C=C[C@@H](CC(=O)NCCCN(C)C)O[C@@H]1CO | inactive |
| C[C@@H]1CCCCO[C@@H](CN(C)C(=O)C2CCCCC2)[C@H](C)CN([C@@H](C)CO)C(=O)c2cc(NC(=O)Nc3ccc(F)cc3)ccc2O1 | inactive |
| CC(=O)OCCNC(=O)c1cccnc1 | inactive |
| CCN1CCN(c2ccc(Nc3cc(N(C)C(=O)Nc4c(Cl)c(OC)cc(OC)c4Cl)ncn3)cc2)CC1 | active |
| COc1ccc(S(=O)(=O)Nc2ccc3c(c2)C(=O)N([C@H](C)CO)C[C@@H](C)[C@H](CN(C)C(=O)NC(C)C)O3)cc1 | inactive |

| Compound | cytotoxicity call |
| --- | --- |
| O=C(NCCNS(=O)(=O)c1cccc2nonc12)[C@H]1COc2ccccc2O1 | inactive |
| C[C@H](CO)N1C[C@H](C)[C@H](CN(C)Cc2cccc(C(F)(F)F)c2)Oc2ncc(-c3cccc(F)c3)cc2C1=O | active |
| C[C@@H]1CN([C@H](C)CO[Si](C)(C)C(C)(C)C)C(=O)c2cc(NC(=O)Nc3ccccc3)ccc2O[C@@H](C)CCCCO[C@H]1CN(C)S(=O)(=O)c1ccc(F)cc1 | inactive |
| C[C@H](O)C#Cc1ccc2c(c1)O[C@@H](CN(C)C(=O)c1ccccc1)[C@@H](C)CN([C@H](C)CO)S2(=O)=O | inactive |
| Cc1noc(C)c1NC(=O)Nc1ccc2c(c1)C(=O)N([C@H](C)CO)C[C@@H](C)[C@H](CN(C)S(=O)(=O)c1ccc(F)cc1)OCCCC[C@@H](C)O2 | inactive |
| C[C@@H]1CN([C@H](C)CO)C(=O)c2cccc(NC(=O)Nc3cccc4ccccc34)c2O[C@@H]1CN(C)S(=O)(=O)c1ccc(Cl)cc1 | inactive |
| C[C@H](CO)N1C[C@H](C)[C@@H](CN(C)Cc2ccc(-c3ccccc3)cc2)Oc2ccc(NC(=O)Nc3ccc4c(c3)OCO4)cc2C1=O | inactive |
| C[C@@H]1CCCCO[C@@H](CN(C)Cc2ccncc2)[C@H](C)CN([C@H](C)CO)C(=O)c2cc(NC(=O)Nc3ccc(C(F)(F)F)cc3)ccc2O1 | active |
| COc1ccc(N2C(=O)C[C@@H](c3ccc(Br)cc3)[C@H]2C(=O)Nc2cccc3cccnc23)cc1 | inactive |
| C[C@@H]1CN([C@H](C)CO)C(=O)c2cc(NS(=O)(=O)c3ccc(F)cc3)ccc2O[C@H]1CN(C)C(=O)Nc1ccc(C(F)(F)F)cc1 | inactive |
| CC(=O)OC1CC2C(C)(C)C(O)CCC2(C)C2CCC3(C)C(c4ccoc4)OC(=O)C4OC43C12C (configuration not stated) | inactive |
| COc1ccc(S(=O)(=O)Nc2ccc3c(c2)CC(=O)N([C@@H](C)CO)C[C@H](C)[C@@H](CN(C)Cc2ccc(-c4ccccc4)cc2)O3)cc1 | inactive |
| Cc1noc(C)c1NC(=O)N(C)C[C@@H]1Oc2ccc(NS(=O)(=O)c3ccccc3)cc2C(=O)N([C@H](C)CO)C[C@@H]1C | inactive |
| CC(=O)N[C@@H](CCC(=O)O)C(=O)O | inactive |
| CC(C)NC(=O)Nc1ccc2c(c1)CC(=O)N([C@@H](C)CO)C[C@H](C)[C@H](CN(C)Cc1ccc(C(=O)O)cc1)O2 | inactive |
| C[C@H](CO)N1C[C@H](C)[C@@H](CN(C)Cc2ccc(C(F)(F)F)cc2)Oc2ccc(NC(=O)Cc3cn(C)c4ccccc34)cc2C1=O | inactive |
| COc1ccc(S(=O)(=O)Nc2ccc3c(c2)C(=O)N([C@H](C)CO)C[C@@H](C)[C@@H](CN(C)CC2CCCCC2)OCCCC[C@@H](C)O3)cc1 | active |
| COc1ccc(CN(C)C[C@H]2OCCCC[C@@H](C)Oc3ccc(NC(=O)Nc4ccc5c(c4)OCO5)cc3C(=O)N([C@H](C)CO)C[C@H]2C)cc1 | active |
| Cc1ccccc1S(=O)(=O)N1C[C@H](O)COC[C@H]2O[C@@H](CC(=O)N3CCC(Cc4ccccc4)CC3)CC[C@@H]21 | active |
| C[C@H]1CN([C@@H](C)CO)C(=O)c2cccc(NS(=O)(=O)c3ccc(F)cc3)c2O[C@@H]1CN(C)Cc1ccncc1 | inactive |
| C[C@H](CO)N1C[C@H](C)[C@@H](CN(C)Cc2ccc(C(F)(F)F)cc2)Oc2ccc(NC(=O)Nc3ccc(C(F)(F)F)cc3)cc2C1=O | inactive |

| Compound | cytotoxicity call |
| --- | --- |
| C[C@H](CO)N1C[C@H](C)[C@@H](CN(C)S(=O)(=O)c2ccc(Cl)cc2)OCCCC[C@H](C)Oc2ccc(NC(=O)NC3CCCCC3)cc2C1=O | active |
| C[C@H]1CN([C@@H](C)CO)C(=O)c2cc(NC(=O)CCN3CCOCC3)ccc2O[C@H]1CN(C)Cc1ccccc1 | inactive |
| CN(C)C(=O)C[C@@H]1C=C[C@H](NC(=O)C2CCOCC2)[C@@H](CO)O1 | inactive |
| CCc1oc(CC[C@@H](CO)NC(=O)NCCn2cc(C3(O)CCCCC3)nn2)c(C(=O)OC)c1C(=O)OC | inactive |
| CC(=O)N1[C@@H]2Cn3c(ccc(-c4ccccc4)c3=O)[C@H]1[C@@H](C(=O)NCCCN1CCOCC1)[C@@H]2CO | inactive |
| CC(C)NC(=O)Nc1ccc2c(c1)C(=O)N([C@H](C)CO)C[C@@H](C)[C@H](CN(C)S(=O)(=O)c1cn(C)cn1)O2 | inactive |
| C[C@H]1CN([C@@H](C)CO)C(=O)c2ccccc2-c2ccccc2CO[C@H]1CN(C)C(=O)Nc1cccc(F)c1 | inactive |
| C=CCN(Cc1ccccc1)C(=O)[C@@H]1N(CCOCCO)C(=O)[C@@H]2[C@H](C(=O)O)[C@@H]3C=C[C@@]21O3 | inactive |
| N[C@H](C(=O)O)c1ccc(C(=O)O)c(O)c1 | inactive |
| Cc1ccc(S(=O)(=O)N(C)C[C@H]2Oc3ccc(NS(=O)(=O)c4cccs4)cc3C(=O)N([C@H](C)CO)C[C@@H]2C)cc1 | inactive |
| C[C@@H]1CN([C@@H](C)CO)C(=O)c2cc(NC(=O)CCCN(C)C)ccc2O[C@@H](C)CCCCO[C@@H]1CN(C)C | inactive |
| Cc1nc(S(=O)(=O)N[C@H]2CCS(=O)(=O)C2)cn1C | active |
| CCOC(=O)C1=NNC[C@@H]1C(=O)OCC | inactive |
| CO[C@H]1CN(C)C(=O)c2cc(NS(C)(=O)=O)ccc2OC[C@H](C)N(C(=O)C2CCCCC2)C[C@@H]1C | inactive |
| C[C@H]1CN([C@@H](C)CO)C(=O)Cc2cc(NC(=O)Cn3cnnn3)ccc2O[C@@H]1CN(C)Cc1ccccc1 | inactive |
| C[C@H](CO)N1C[C@H](C)[C@@H](CN(C)Cc2ccc(Oc3ccccc3)cc2)Oc2ccc(NC(=O)NC3CCCCC3)cc2C1=O | active |
| C[C@H]1COC(=O)[C@@H](Cc2ccc(F)cc2)CCC=CC[C@@H](CC(=O)N[C@@H](CO)Cc2ccccc2)C(=O)N1 | inactive |
| C[C@@H]1CCCCO[C@@H](CN(C)Cc2ccc(Cl)c(Cl)c2)[C@@H](C)CN([C@H](C)CO)C(=O)c2cc(NC(=O)NC3CCCCC3)ccc2O1 | inactive |
| C[C@@H]1CN([C@H](C)CO)C(=O)c2cc(NC(=O)Nc3cccc4ccccc34)ccc2O[C@@H](C)CCCCO[C@H]1CN(C)Cc1ccc(Cl)c(Cl)c1 | inactive |
| C[C@H](CO)N1C[C@H](C)[C@H](CN(C)C(=O)NC2CCCCC2)OCCCC[C@H](C)Oc2ccc(NC(=O)Nc3ccc(F)cc3)cc2C1=O | inactive |
| O=C(NC1CCC1)[C@H]1[C@H](CO)[C@H]2Cn3c(cccc3=O)[C@H]2N1CC1CCOCC1 | inactive |
